Source: PubChem BioAssay (Tox21)
Results filed as inconclusive are left out. Active and inactive are the calls of the source. Unless noted, calls come from the whole dose curve; as a rule, active = well fitted curve in the direction sought with a large enough effect in the repeat runs; inconclusive = weak or mixed curves; inactive = no such curve, though single readings can be large; an effect the other way counts as inactive or inconclusive.

Tests used:
[1] = qHTS RealTime-Glo MT Cell Viability Assay in HEK293 cells - 24 hour (AID 1224886); note: top concentration of the series differs between compounds; nearly all actives have a fitted effect of over 50% in size
Procedure, shortened: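 Homogeneous bioluminescent viability format in HEK293 cells (600 cells/well). Following 5 h at 37 C/5% CO2, 23 nL compound was pintooled; the signal was measured repeatedly during 40 h incubation.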

[2] = qHTS RealTime-Glo MT Cell Viability Assay in HEK293 cells - 8 hour (AID 1224887); note: top concentration of the series differs between compounds; nearly all actives have a fitted effect of over 50% in size
Procedure, shortened: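 Real-time viability in HEK293: signal arises when living cells convert a prosubstrate for NanoLuc in the medium, so luminescence tracks viable cell number. Compound (23 nL, DMSO) added 5 h post-seeding; kinetic reads at 0–40 h, 37 C.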

[3] = A CellTox Green Cytotoxicity Assay to monitor cytotoxicity in HEK293 cells - 16 hour (AID 1224888); note: nearly all actives have a fitted effect of over 35% in size
Procedure, shortened: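 Cells (HEK293, 600/well) and dye reagent are dispensed together. After 5 h at 37 C, 23 nL compound is pinned in. Plates stay at 37 C for 40 h with fluorescence read at 0h, 8h, 16h, 24h, 32h and 40h.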

[4] = qHTS RealTime-Glo MT Cell Viability Assay in HepG2 cells - 0 hour (AID 1224889); note: nearly all actives have a fitted effect of over 50% in size
Procedure, shortened: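 Cell number in HepG2 cultures estimated from NanoLuc luminescence generated by metabolic reduction of a prosubstrate by living cells. The homogeneous, nonlytic format allowed repeated reads at 0, 8, 16, 24, 32 and 40 h of compound exposure.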

[5] = A CellTox Green Cytotoxicity Assay to monitor cytotoxicity in HepG2 cells - 8 hour (AID 1224890); note: nearly all actives have a fitted effect of over 45% in size
Procedure, shortened: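 Cells and non-lytic dye reagent are dispensed together (600 HepG2 cells/well) and incubated 5 h before DMSO compound transfer. Kinetic fluorescence is then recorded in the same wells during 40 h at 37 C.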

[6] = qHTS assay to identify small molecule antagonists of the estrogen receptor alpha (ER-alpha) signaling pathway using the BG1 cell line in the presence of 0.1 nM 17-beta-estradiol - cell viability counter screen (AID 1259241); note: nearly all actives have a fitted effect of over 40% in size
Procedure, shortened: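 VM7Luc4E2 cells (endogenous full-length ER-alpha, 4xERE-luciferase), cultured 5 days in charcoal-stripped serum, exposed to compounds with 0.1 nM 17beta-estradiol (final) for 22 hr at 37C. Viability read in same wells as live-cell protease fluorescence after 30 min.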

[7] = qHTS assay to identify small molecule antagonists of the androgen receptor (AR) signaling pathway using the MDA cell line in the presence of 0.5 nM R1881 - cell viability counter screen (AID 1259242); note: nearly all actives have a fitted effect of over 45% in size
Procedure, shortened: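 Steps: plate MDA-kb2 cells, rest 5 hr at 37C without CO2; pin in compounds in DMSO; add R1881 to 0.5 nM final; incubate 16 hr; add CellTiter-Fluor, 30 min; read fluorescence.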

[8] = biological target: Androgen receptor (Homo sapiens) (UniProt P10275); experiment: qHTS assay to identify small molecule antagonists of the androgen receptor (AR) signaling pathway using the MDA cell line in the presence of 0.5 nM R1881 (AID 1259243); note: nearly all actives have a fitted effect of over 50% in size
Sequence of Androgen receptor (Homo sapiens) (P10275 whole entry, looked up): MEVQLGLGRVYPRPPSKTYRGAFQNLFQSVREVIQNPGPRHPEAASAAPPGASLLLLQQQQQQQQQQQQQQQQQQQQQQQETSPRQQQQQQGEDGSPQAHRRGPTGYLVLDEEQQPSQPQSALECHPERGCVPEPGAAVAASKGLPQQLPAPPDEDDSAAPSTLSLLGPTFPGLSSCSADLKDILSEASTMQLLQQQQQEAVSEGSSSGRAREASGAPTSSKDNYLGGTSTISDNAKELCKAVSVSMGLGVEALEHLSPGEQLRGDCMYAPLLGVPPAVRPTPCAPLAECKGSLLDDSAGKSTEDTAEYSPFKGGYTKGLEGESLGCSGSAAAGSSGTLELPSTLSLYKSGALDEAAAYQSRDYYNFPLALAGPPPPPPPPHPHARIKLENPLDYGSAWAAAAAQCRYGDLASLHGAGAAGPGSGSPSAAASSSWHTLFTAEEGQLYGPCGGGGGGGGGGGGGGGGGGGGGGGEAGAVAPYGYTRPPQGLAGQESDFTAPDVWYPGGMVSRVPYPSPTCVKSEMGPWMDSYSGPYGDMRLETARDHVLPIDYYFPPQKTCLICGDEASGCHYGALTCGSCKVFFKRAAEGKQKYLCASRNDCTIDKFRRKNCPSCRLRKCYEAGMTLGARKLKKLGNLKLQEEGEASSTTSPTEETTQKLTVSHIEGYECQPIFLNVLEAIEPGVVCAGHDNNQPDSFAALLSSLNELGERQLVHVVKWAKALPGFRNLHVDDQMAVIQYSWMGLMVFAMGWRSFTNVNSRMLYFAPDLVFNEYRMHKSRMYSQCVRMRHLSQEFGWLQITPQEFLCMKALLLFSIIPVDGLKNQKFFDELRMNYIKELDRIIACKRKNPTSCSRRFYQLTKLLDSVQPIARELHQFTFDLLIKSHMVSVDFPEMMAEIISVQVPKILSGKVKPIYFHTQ
Procedure, shortened: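 Stably transfected MDA-kb2 cells express luciferase from an MMTV promoter bearing both AR and GR response elements. Compounds plus 0.5 nM R1881 (final) were incubated 16 hr at 37C without CO2, then luminescence measured.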

[9] = biological target: Estrogen receptor (Homo sapiens) (UniProt P03372); experiment: qHTS assay to identify small molecule antagonists of the estrogen receptor alpha (ER-alpha) signaling pathway using the BG1 cell line in the presence of 0.1 nM 17-beta-estradiol (AID 1259244); note: nearly all actives have a fitted effect of over 50% in size
Sequence of Estrogen receptor (Homo sapiens) (P03372 whole entry, looked up): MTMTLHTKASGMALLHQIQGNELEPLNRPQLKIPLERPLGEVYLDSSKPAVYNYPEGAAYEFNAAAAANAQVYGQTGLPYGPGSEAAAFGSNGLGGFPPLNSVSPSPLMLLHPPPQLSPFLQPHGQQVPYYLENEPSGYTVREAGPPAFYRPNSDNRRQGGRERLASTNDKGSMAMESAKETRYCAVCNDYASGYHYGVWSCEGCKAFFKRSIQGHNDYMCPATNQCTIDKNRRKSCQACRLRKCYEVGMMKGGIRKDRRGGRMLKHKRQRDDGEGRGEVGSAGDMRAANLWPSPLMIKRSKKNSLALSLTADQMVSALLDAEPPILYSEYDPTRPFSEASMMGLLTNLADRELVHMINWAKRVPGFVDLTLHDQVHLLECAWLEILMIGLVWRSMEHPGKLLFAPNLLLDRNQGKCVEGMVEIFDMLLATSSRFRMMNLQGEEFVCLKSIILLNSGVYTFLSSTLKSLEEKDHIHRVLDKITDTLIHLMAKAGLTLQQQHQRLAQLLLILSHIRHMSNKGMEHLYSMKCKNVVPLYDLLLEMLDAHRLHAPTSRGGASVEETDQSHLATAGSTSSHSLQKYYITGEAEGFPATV
Procedure, shortened: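 Antagonist mode: compounds in DMSO are pinned onto VM7Luc4E2 reporter cells, 0.1 nM final 17beta-estradiol is added, and after 22 h at 37C luciferase luminescence is measured with ONE-Glo.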

[10] = qHTS assay to identify small molecule HDAC inhibitors - cell viability counter screen (AID 1259365)
Procedure, shortened: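 Wild-type HCT-116 cells, 1,500/well, cultured overnight, then compound-treated 2 h at 37 C. Viability measured as ATP luminescence with CellTiter-Glo after 30 min at room temperature.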

[11] = qHTS assay to identify small molecule agonists of the sonic hedgehog signaling (Shh) pathway - cell viability counter screen (AID 1259366); note: nearly all actives have a fitted effect of over 50% in size
Procedure, shortened: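 NIH/3T3-derived Gli1-Luc reporter cells, 2,000 per well, received compound after 4 h and were treated about 23 h at 37C. Viability measured in the same wells by CellTiter-Fluor fluorescence after 1 h.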

[12] = qHTS assay to identify small molecule antagonists of the sonic hedgehog signaling (Shh) pathway - cell viability counter screen (AID 1259367); note: nearly all actives have a fitted effect of over 55% in size
Procedure, shortened: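 Fluorescence read-out (CellTiter-Fluor, 1 hr at 37C) taken after 23 hr compound treatment of 3T3 Gli1-Luc cells stimulated with conditioned medium. Cells were seeded at 2,000 per well and pre-incubated 4 hr.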

[13] = qHTS assay to identify small molecule agonists of the sonic hedgehog signaling (Shh) pathway (AID 1259368; calls by dose curve;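 note: NIH/3T3-derived 3T3Gli1-Luc cells carrying a stable Gli1-driven firefly luciferase reporter; series mostly up to about 92 µM; nearly all actives have a fitted effect of over 15% in size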)
Procedure, shortened: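 Cells of a mouse NIH/3T3 clone stably expressing luciferase under the Gli1 transcriptional response element are exposed to test chemicals for 24 hr at 37 C. Pathway activation is detected as a rise in luminescence.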

[14] = biological target: Estrogen receptor beta (Homo sapiens) (UniProt Q92731); experiment: qHTS assay to identify small molecule agonists of the estrogen receptor beta (ER-beta) signaling pathway (AID 1259377; active = well fitted activation curve with a large enough effect in the signal ratio in the repeat runs, not every such curve was filed as active; the % refers to the signal ratio)
Sequence of Estrogen receptor beta (Homo sapiens) (Q92731 whole entry, looked up): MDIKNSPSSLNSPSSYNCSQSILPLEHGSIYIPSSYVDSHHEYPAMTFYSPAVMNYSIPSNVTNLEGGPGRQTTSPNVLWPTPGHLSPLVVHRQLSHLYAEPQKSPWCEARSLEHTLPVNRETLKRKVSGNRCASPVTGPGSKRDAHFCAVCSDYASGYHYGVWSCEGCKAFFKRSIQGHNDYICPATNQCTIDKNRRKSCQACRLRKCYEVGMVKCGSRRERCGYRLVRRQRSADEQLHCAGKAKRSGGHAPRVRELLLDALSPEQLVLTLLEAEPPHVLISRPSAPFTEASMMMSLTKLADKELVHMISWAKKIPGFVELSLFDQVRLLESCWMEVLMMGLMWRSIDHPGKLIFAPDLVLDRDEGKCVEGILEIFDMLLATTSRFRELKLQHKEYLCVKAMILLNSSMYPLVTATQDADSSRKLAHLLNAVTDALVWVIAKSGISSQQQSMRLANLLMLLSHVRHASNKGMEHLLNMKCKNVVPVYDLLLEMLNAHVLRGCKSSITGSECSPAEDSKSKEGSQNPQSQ
Procedure, shortened: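 ER-beta-UAS-bla HEK293T cells in medium with 2% charcoal-stripped FBS were exposed to compounds for 16 h at 37C. Beta-lactamase reporter activity was read as fluorescence after 2 h with LiveBLAzer B/G FRET substrate at room temperature.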

[15] = biological target: Estrogen receptor beta (Homo sapiens) (UniProt Q92731); experiment: qHTS assay to identify small molecule antagonists of the estrogen receptor beta (ER-beta) signaling pathway (AID 1259378; active = well fitted inhibition curve with a large enough effect in the signal ratio in the repeat runs, not every such curve was filed as active; the % refers to the signal ratio; note: potency is the fitted concentration of half-maximal effect)
Procedure, shortened: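 ER-beta-UAS-bla HEK293T cells in 2% charcoal-stripped FBS medium treated with compound plus 1nM final 17-beta-estradiol for 16 hr at 37C. Beta-lactamase reporter read by FRET substrate fluorescence after 2 hours at room temperature.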

[16] = qHTS assay to identify small molecule agonists of the androgen receptor (AR) signaling pathway in the presence of an antagonist - cell viability counter screen (AID 1259379);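 note: MDA-kb2 human breast cancer cells carrying an MMTV luciferase reporter; series mostly up to about 92 µM; nearly all actives have a fitted effect of over 25% in size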
Procedure, shortened: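 Cytotoxicity is assessed by CellTiter-Fluor in MDA-kb2 cells carrying an MMTV-driven luciferase reporter. Cells receive 3.0uM nilutamide plus compounds at 15 concentrations and incubate 16 hr at 37C without CO2 before fluorescence reading.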

[17] = qHTS assay to identify small molecule agonists of the estrogen receptor beta (ER-beta) signaling pathway - cell viability counter screen (AID 1259380); note: nearly all actives have a fitted effect of over 30% in size
Procedure, shortened: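 Cytotoxicity is measured in parallel with the reporter screen: after 16 hr compound exposure at 37C and a 2 hr LiveBLAzer step, CellTiter-Glo is added to the same ER-beta-UAS-bla HEK293T wells and luminescence read after 30 min.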

[18] = qHTS assay to identify small molecule HDAC inhibitors (AID 1259364);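 note: wild-type HCT-116 cells with endogenous class I/II HDAC activity; top concentration of the series differs between compounds; nearly all actives have a fitted effect of over 45% in size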
Procedure, shortened: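 Cells (HCT-116, wild type) are seeded at 1,500 per well, incubated overnight, treated with compound in DMSO for 2 hr, then developed with HDAC-Glo I/II reagent for 30 min at room temperature.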

[19] = qHTS assay to identify small molecule antagonists of the sonic hedgehog signaling (Shh) pathway (AID 1259369; calls by dose curve; note: nearly all actives have a fitted effect of over 45% in size)
Procedure, shortened: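 Cells are plated and held 4hr at 37 C, compounds (DMSO) are pinned in, conditioned medium is added to stimulate the pathway, and after 24hr luciferase reagent is added for 30min before luminescence is read.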
% is set by controls: 0 for no effect and ±100 for the full control effect.

O=C(O)CN(CCCN(CC(=O)O)CC(=O)O)CC(=O)O
active: Potency [15] 2310 nM
inactive: activity change, negative = cytotoxicity [1] -9.03% [at 15.8 µM] | activity change, negative = cytotoxicity [2] -4.97% [at 15.8 µM] | activity change [3] 0.612% [at 15.8 µM, active compounds read high] | activity change, negative = cytotoxicity [4] -28.3% [at 15.8 µM] | cytotoxicity increase [5] -1.45% [at 15.8 µM] | activity change, negative = cytotoxicity [6] 0.536% [at 19 µM] | viability change, negative = cytotoxic [7] 0.128% [at 19 µM] | activity, negative = inhibition [8] 1.14% [at 19 µM] | activity change, negative = inhibition [9] -0.399% [at 19 µM] | activity change, negative = cytotoxicity [10] -1.94% [at 19 µM] | viability change, negative = cytotoxic [11] -10.7% [at 19 µM] | viability change, negative = cytotoxic [12] -4.5% [at 19 µM] | activity change [13] -1.26% [at 18.9 µM, active compounds read high] | activation [14] -3.28% [at 19 µM] | activity change, negative = cytotoxicity [16] -2.17% [at 19 µM] | activity change, negative = cytotoxicity [17] -20.5% [at 19 µM]

CCc1cccc(C)c1N(C(=O)C(=O)O)C(C)COC (stereo not drawn)
inactive: Potency [1] | Potency [2] | Potency [3] | Potency [4] | Potency [5] | Potency [6] | Potency [7] | Potency [9] | Potency [18] | Potency [10] | Potency [11] | Potency [12] | Potency [13] | Potency [19] | Potency [16] | Potency [17]

Nc1cc([N+](=O)[O-])cc(Cl)c1O
inactive: Potency [1] | Potency [2] | Potency [3] | Potency [4] | Potency [5] | Potency [6] | Potency [7] | Potency [9] | Potency [18] | Potency [10] | Potency [12] | Potency [13] | Potency [19] | outcome [14] | Potency [17]

CCCCCCCCCCCCS(=O)(=O)Cl
inactive: activity change, negative = cytotoxicity [1] 12.2% [at 15.8 µM] | activity change, negative = cytotoxicity [2] 8.12% [at 15.8 µM] | activity change [3] 2.57% [at 15.8 µM, active compounds read high] | activity change, negative = cytotoxicity [4] -8.49% [at 15.8 µM] | cytotoxicity increase [5] -21% [at 15.8 µM] | activity change, negative = cytotoxicity [6] -4% [at 19 µM] | viability change, negative = cytotoxic [7] -2.53% [at 19 µM] | activity, negative = inhibition [8] 0.127% [at 19 µM] | activity change, negative = inhibition [18] -0.19% [at 19 µM] | activity change, negative = cytotoxicity [10] -1.8% [at 19 µM] | viability change, negative = cytotoxic [11] -2.48% [at 19 µM] | viability change, negative = cytotoxic [12] -1.82% [at 19 µM] | activity change [13] 0.0807% [at 18.9 µM, active compounds read high] | activity change, negative = inhibition [19] 18.4% [at 19 µM] | activity, negative = inhibition [15] -20.1% [at 19 µM] | activity change, negative = cytotoxicity [16] 2.74% [at 19 µM]

CCOC=C(C(=O)OCC)C(=O)OCC
inactive: Potency [1] | Potency [2] | Potency [3] | Potency [4] | Potency [5] | Potency [6] | Potency [7] | Potency [9] | Potency [10] | Potency [11] | Potency [12] | Potency [13] | Potency [19] | Potency [15] | Potency [16] | Potency [17]

CC(=O)CC(N)=O
inactive: Potency [1] | Potency [2] | Potency [3] | Potency [4] | Potency [5] | Potency [6] | Potency [7] | Potency [9] | Potency [18] | Potency [10] | Potency [11] | Potency [12] | Potency [13] | Potency [19] | Potency [16] | Potency [17]

CCOC(=O)[C@H](C)O
inactive: Potency [1] | Potency [2] | Potency [3] | Potency [4] | Potency [5] | Potency [6] | Potency [7] | Potency [9] | Potency [18] | Potency [10] | Potency [11] | Potency [12] | Potency [13] | outcome [14] | Potency [15] | Potency [16] | Potency [17]
